IL-1B inflam inh: blocks inflammasome-driven IL-1 beta release; THP-1 LPS/ATP IL-1B secretion, AlphaLISA, 16 h; hits give low values; activity change, % at 57.5 µM; 4.7% of 360,000 active; AID 743279; in the data active means activity change below about -50%; inconclusive means mostly about -30% to -49%
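THP-1 cells pretreated 1 hr with compounds (up to 57.5 uM final), then stimulated with LPS (250 ng/mL final) plus ATP (1.25 mM final); secreted IL-1B measured by AlphaLISA after 16 hr, decreased signal indicating inhibition.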
HT1080NT lethal: kills 2HG-producing HT-1080-NT fibrosarcoma cells | HT-1080-NT fibrosarcoma viability, CellTiter-Glo ATP luminescence, 48 h | Potency, µM (doses to about 46.1 µM), without a hit: top-dose activity, negative = less viability, actives largely listed as cytotoxic | 1.6% of 360,000 active;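 further: NT is the 2HG producing partner of a matched IDH1 knockdown line; potency means the concentration at half of the fitted maximal effect; 0% = DMSO-treated cells and -100% = media-only wells without cells; nearly all actives have a fitted effect of over 55% in size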
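HT-1080-NT; 750 cells/well; 5% FBS RPMI; 48 h compound, 37 degrees C; CellTiter-Glo luminescence; curve fitting and curve-class assignment.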
HT1080 IDH1KD tx: HT-1080 IDH1 knockdown cell toxicity (counter line); HT-1080 IDH1 knockdown viability, ATP luminescence, 48 h; AID 686971; 2% of 360,000 active; Potency, µM (titrated, usually from 46.1 µM), inactives show at the highest dose activity, negative = toxicity, usual class: cytotoxic;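 further: potency means the concentration at half of the fitted maximal effect; 0% = DMSO wells and -100% = cell-free medium wells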
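CellTiter-Glo luminescence after 48 h compound exposure at 37 degrees C of IDH1-knockdown HT-1080 cells in 5% FBS RPMI. %Activity scaled between DMSO wells and cell-free media wells, with curves fitted and assigned curve classes.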
TDP1 cell CPT: DT40-hTDP1 cell growth loss with CPT. 12% of 420,000 active. Potency, µM (doses to about 46.2 µM), for inactives: at the highest dose activity change, negative = growth inhibition, most hits filed as inhibitors. chicken DT40 Tdp1-/-;hTDP1 cells + 20 nM CPT, ATP luminescence, 48 h; further: potency means the concentration at half of the fitted maximal effect; nearly all actives have a fitted effect of over 55% in size
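Chicken DT40 Tdp1-/- cells stably complemented with human TDP1 were seeded at 400 cells/well in medium containing 20 nM camptothecin, exposed to pin-transferred compounds, and grown at 37 °C for at least 48 hr. Viability was read as ATP luminescence.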
TDP1 cell noCPT: qHTS for Inhibitors of human tyrosyl-DNA phosphodiesterase 1 (TDP1): qHTS in cells in absence of CPT | DT40 Tdp1-/- hTDP1 cells, no CPT, ATP luminescence, 48 h | Potency, µM (titrated, usually from 46.2 µM), without a hit: at the top dose activity change, negative = growth inhibition, hits mostly inhibitors | 15% of 420,000 active | AID 686978, 2013; further: potency means the concentration at half of the fitted maximal effect; nearly all actives have a fitted effect of over 55% in size
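Chicken DT40 Tdp1-/- cells complemented with human TDP1, screened without camptothecin (DMSO vehicle only), 400 cells/well. Compounds pin-transferred, cells incubated at 37 °C for at least 48 hr. Growth read as ATP-dependent luminescence (CellTiter-Glo, 30 min at RT).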
* hit, by the source's call; ? = inconclusive; . = no result shown. The list is not random: actives were taken first. Their share in the collection is about 19%. Unless noted, the call rests on the fitted dose curve; in most records, active means well fitted curve in the direction sought with a large enough effect; inconclusive means small, poorly fitted or top-dose-only effect, or another doubt; inactive means no such curve, though single readings can be large; an effect the other way counts as inactive or inconclusive. Unless noted, on the % scale 0 is the no-effect control and ±100 the full control effect.

SMILES	IL-1B inflam inh	HT1080NT lethal	HT1080 IDH1KD tx	TDP1 cell CPT	TDP1 cell noCPT
O=S(=O)(c1ccc(S(=O)(=O)N2CCCC2)cc1)N1CCCCCC1	23	3%	4%	4%	-10%
COc1ccc(NC(=S)NCc2ccc(F)cc2)cc1	-12	8%	0%	-22%	?
Cc1ccc2nc(NC(=O)c3ccc(OCC4CCCO4)cc3)sc2c1 (stereo not given)	-110*	-23%	7.3µM*	13µM*	15µM*
Cc1nc2c(-c3ccccc3)c(C)nn2c(C)c1CCC(=O)NC(C)CCc1ccco1 (stereo not given)	?	1%	-4%	12µM*	9.2µM*
CCc1nnc(SCc2ccc(OC)cc2)c2cc3sc(C)cc3n12	.	.	.	-12%	-16%
O=C(C[n+]1ccccc1Cl)c1ccc(I)cc1	.	.	.	-11%	?
COc1ccc(CN(C(=O)c2snc(C(N)=O)c2N)C(CC(C)C)C(=O)NC2CCCCC2)cc1 (stereo not given)	-71*	-29%	?	?	?
CN(C(=O)CSc1cc(Cl)ccc1Cl)C1CCS(=O)(=O)C1 (stereo not given)	-1	0%	-9%	-2%	-10%
CCN(C[C@H]1N[C@@](CC)(C(=O)OC)[C@H]2C(=O)N(Cc3ccccc3)C(=O)[C@@H]12)S(=O)(=O)c1ccc(OC(F)(F)F)cc1	-8	9%	1%	?	16µM*
COC(=O)c1cccc(NC(=O)CSc2nc3cccnc3n2C)c1	?	-17%	-27%	?	16µM*
COc1cc2c(NC3CCN(C)CC3)nc(N3CCCN(C)CC3)nc2cc1OCCCCC(N)=O	.	23%	6%	8%	-12%
Cc1ccc(S(=O)(=O)N(C)C[C@@H]2OCc3cnnn3CCCC(=O)N([C@@H](C)CO)C[C@H]2C)cc1	13	-13%	-1%	-4%	-11%
O=C(Nc1cccnc1)c1cc(Br)c(Br)s1	-6	-10%	-6%	?	?
COc1ccc2nc3n(c(=O)c2c1)-c1cc2ccccc2cc1C(=O)NC3Cc1ccccc1 (stereo not given)	-4	-15%	-6%	?	21µM*
Cc1cc(N2CCOCC2)nc2ccc(NC(=O)CCC(=O)N3CCN(c4cccc(C(F)(F)F)c4)CC3)cc12	-77*	23µM*	?	4.1µM*	2.1µM*
O=C(NCCCN1CCN(c2ccccc2F)CC1)C1CCC(=O)N1C1CCCC1 (stereo not given)	-11	17%	6%	1%	-12%
CCN(CC)CCC(=O)c1ccc(F)cc1	6	-2%	4%	2.9µM*	2.3µM*
O=C(COC(=O)c1ccco1)c1ccc(Cl)cc1	-18	-1%	1%	-90%	1.3µM*
C=CCOn1c(=O)c(-c2ccc(OC)cc2)[n+]([O-])c2ccccc21	-2	8%	-1%	-9%	-20%
O=C(Nc1cc(F)ccc1F)C1CCN(C(=O)c2cnn(-c3ccccc3)c2-n2cccc2)CC1	.	.	.	?	26µM*
O=C(Nc1ncccc1O)c1ccc(S(=O)(=O)Nc2ccccc2)cc1	30	13µM*	9.2µM*	5.2µM*	5.2µM*
CCOC(=O)N1CCN(C(=O)c2ccc3c(=O)n(Cc4ccc(OC)cc4)c(=S)[nH]c3c2)CC1	-8	-11%	-8%	?	?
Nc1c(C(=O)N2CCOCC2)sc(=S)n1-c1ccccc1	-9	2%	5%	?	?
CC(=O)c1ccccc1NC(=O)c1cc(S(=O)(=O)N2CCOCC2)ccc1N1CCCC1	-7	5%	1%	?	21µM*
CCOC(=O)C1=C(C)N(c2ccc(OC)cc2)C(=O)/C1=C\c1cccs1	-60*	-6%	-2%	?	?
CSc1ccccc1NC(=S)N/N=C/c1cccn1Cc1ccc(F)cc1	28	-10%	-18%	?	23µM*
CC1(c2ccccc2)NC(=O)N(NC(=O)COC(=O)c2cc(Br)ccc2O)C1=O (stereo not given)	-1	-8%	-9%	-7%	-14%
CCN(CC)CCN(Cc1cc2ccc(C)cc2[nH]c1=O)C(=S)Nc1ccccc1C(=O)OC	-77*	?	18µM*	?	?

Source: PubChem BioAssay (National Center for Advancing Translational Sciences (NCATS))
